The full ranking holds about 25,000 sequences; the median of “ln(normalized median fluorescence intensity)” is about 6.7, and the highest 2% start at about 10. What follows is part of a selection rich in the highest values, with near analogues and random picks from the rest.

This note sets out measurements from the supplement of paper PMC11417369.

The test relates to PfHDP1 homeodomain (GST-tagged). The test is described as follows: gcPBM binding intensity (ln(normalized median fluorescence intensity)); higher = stronger DNA binding. An outline of the steps: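 An Agilent 4 × 180k array carrying primer-extended double-stranded 36-bp intergenic genomic probes and negative controls received GST-tagged P. falciparum DNA-binding domains expressed in E. coli, about 25 μg on average, for 1 h. The binding buffer contained 1× PBS, 1% milk, 0.2 mg/ml BSA, 0.5% salmon testes DNA and 0.03% Triton X-100. Binding intensity is the top Masliner-normalised natural-log median intensity across replicate spots of either probe orientation, read after Alexa488 anti-GST antibody staining and a 488 nm scan.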
In the case of “CACTTAAAAAAAATACGTACACATATATATATATAT [XGTACX_site2054]”, the “gcPBM binding intensity (ln)” value was found to be 9.39. Next, “TTTTTTTTTTTTTTGTGTACTAATATTATAAATTTT [XGTACX_site4405]”: 6.44; “TTCATATAATTATATACATGCATAAATTCTAAGTAA [TGCATGCA_site622]”: 6.78; “TGTTTATCATATTTGTGTCCTCATTTTTTAGTATCA [XGTACX_site947]”: 6.62. Next, “TAGACAAAATATAATGCACACTATTATTTTTATTTA [CACACA_site5508]”: 10.4; “ATGAAAATTTATATTGCACACATAGGGAATAAAAAA [CACACA_site8667]”: 10.4; “TTTAATTTGATAGACACATGCACACGTGCAATACTT [TGCATGCA_site777]”: 10.9. Next, “AATCTAATTAAAATCACACATATATTCGTCGTAATA [CACACA_site5855]”: 6.05; “ATATTTATATATTGCACACAAAAAAAAAAAAAAATC [CACACA_site1629]”: 10.4; “ATATTTTACATATTTGCACACATATATTTATATACA [CACACA_site855]”: 10.7.

As for “TATAAACCCACCTACACACACAACGTAAATGCATTG [CACACA_site2238]”, the “gcPBM binding intensity (ln)” value is 6.96. Under “AAACGTGCGTATATGTGTACGCATATATATATATAT [XGTACX_site5252]” stands 9.26. Next, “CTTTCTTATTTGAACGCATGCATTTGTACCTTTTAT [TGCATGCA_site671]”: 6.85. Next, “TATATTTAGAATACAATCTTAAAGTTGAAATAAAAT [CACACA_negctrl_site1292]”: 6.03. In the case of “ATAATACAAAATACATGTACAAATATTTTTCATATT [XGTACX_site1721]”, the “gcPBM binding intensity (ln)” value came to 6.43. Under “AATATCATCAAACGCACACATACATAAATATATTAT [CACACA_site2174]” stands 7.74; under “TTGAACTCTCTTACGCGTACGTGTTATTATGAAAAT [XGTACX_site6265]”, 6.73.

On to “TTTATATTAATTGATGTGCACTGAAATATTTGTCCA [GTGCAC_site9655]”, for which the “gcPBM binding intensity (ln)” value worked out at 9.08. Under “GAGTATATTTATATTGCACACAATTTTTTTATTTTT [CACACA_site2644]” stands 10.5.

Regarding “ATATATATATTAAAGGTGCACAAATAAATATATACA [GTGCAC_site9532]”, the “gcPBM binding intensity (ln)” value was 9.88. Under “TATATGTATAGAAAATGTACATATAAATATATATAT [XGTACX_site3420]” stands 7.94; under “TTATATTTTCAGAATAGTACACATATATACATATAT [XGTACX_site2519]”, 6.46.

Turning to “GTGAAATATGCAAACACACACGAGAAAAATGTATAT [CACACA_site7488]”, the “gcPBM binding intensity (ln)” value came to 6.99. Under “ATGTGATAGAAGTACACACACATATGTATTTATAAT [CACACA_site5075]” stands 6.7; under “TATATTATATGTATTGCACACCTTCAACAACTACTT [CACACA_site8121]”, 10.5.

“TATAAAAAATAAAAAGTTTAATGAATATTTCTTTTA [TGCATGCA_negctrl_site379]”: the “gcPBM binding intensity (ln)” value stood at 5.53.

Consider “AAGAAAGGTTAAACATGTACATAAATATTTTACATA [XGTACX_site5024]”, for which the “gcPBM binding intensity (ln)” value is 6.28. Under “ATTTTATTTTTTAATAGTACTCATTTTTTATGTGAA [XGTACX_site5494]” stands 6.48; under “TGTATGTATTAATGCGCACACAAAAAATAACAATAT [CACACA_site1848]”, 7.88. Under “GCTTATAAGATATGCACACACAACACTTACAAAAAA [CACACA_site817]” stands 9.27; under ATATATATATATATAGTGCATAAAATAAGTTTCTAA, 9.54.

TTTTTAATATATTAGGTGCACAATAATACACTTTAT: the “gcPBM binding intensity (ln)” value turned out to be 10.3.

Consider “ATATTGATACATCCAATACACACTACATATAATGAT [CACACA_site1874]”, for which the “gcPBM binding intensity (ln)” value was determined as 6.82. On to “CATATAGATTTGTTCACACACACACTAAAAAAAAAA [CACACA_site7212]”, for which the “gcPBM binding intensity (ln)” value turned out to be 6.7. As for “ATATATGATGTATTTGTGCACATATATATATTATTA [GTGCAC_site9471]”, the “gcPBM binding intensity (ln)” value was found to be 10.7.

Regarding “AATGTATATATGTAATGTACATATATAATGTATATA [XGTACX_site6510]”, the “gcPBM binding intensity (ln)” value was 6.6. Regarding “TTAACCTTTTGATATTGTACCCATAATCTAATACAA [XGTACX_site769]”, the “gcPBM binding intensity (ln)” value turned out to be 6.47. Next, “ATAATTATAAAATAAACACACATATATATTTATATG [CACACA_site440]”: 6.29. Next, “TTTTATGTTCTTAATGCACACTTATAAGTATCTTAT [CACACA_site4895]”: 10.6. In the case of “AAAAAATATAGATGCACACACAAAAAAACAAATTAA [CACACA_site6718]”, the “gcPBM binding intensity (ln)” value was 8.71.

Consider “ATATATCTATAAAAGGCTTCCCACTTTTTTTGTCAA [TGCATGCA_negctrl_site332]”, for which the “gcPBM binding intensity (ln)” value came to 6.39.

For the sequence “TATCATATATAAAGAGGTACGTAAGAATAGAAAATT [XGTACX_site798]”, the “gcPBM binding intensity (ln)” value came to 7.27. Next, “TAAATGCACATATACACACACCCAATTTTAAGTTTT [CACACA_site7428]”: 11.1; ATAATATCTTTATGTGTGCACATATATATATATATA: 10.5. Next, “ATATACTTATATATTGCACACATCTAATATTTTGAA [CACACA_site3165]”: 10.5. Under “AATGAGGATATATACACACATACATTAAAAAAATAT [CACACA_site1849]” stands 6.67. Regarding “ATATGCACTTTTTGCACACGTATGAATAACAAAATA [CACACA_site1810]”, the “gcPBM binding intensity (ln)” value came out at 11.2.

On to “TAGAAGTACATATATGCATGTTAATTTTAAAGGAGG [TGCATGCA_site538]”, for which the “gcPBM binding intensity (ln)” value amounted to 6.9. Turning to “ATTTCTACTAAAAATACACACGATGATACAACGAAG [CACACA_site1755]”, the “gcPBM binding intensity (ln)” value stood at 6.85. Next, “ATATATTTTTTAAACACACACATAAATATTTGTGTA [CACACA_site2879]”: 6.8. As for “TATATAGGTATCATTACACACATGTATACTTATTTG [CACACA_site7864]”, the “gcPBM binding intensity (ln)” value was found to be 6.47.

With “AAAAGGAACGGACACACACACATATATATATATATA [CACACA_site5894]”, the “gcPBM binding intensity (ln)” value came out at 9.45. Next, “TATGAAATATCGTGCACACACGAATAATATAAGAAT [CACACA_site4842]”: 9.21.

With “TATATATATTAAAAACGTACAAAATAAGAATTAATT [XGTACX_site5979]”, the “gcPBM binding intensity (ln)” value was found to be 6.8. Next, “ATATATATATATATATGTACATATTTTTAATTATAA [XGTACX_site7444]”: 9.45; “TTTGATCGATGGATTTAACACACAAAAAAAAAAAAA [CACACA_site9279]”: 6.32. Next, “TATACATATGTATGCACACATACATACACATAGAAT [CACACA_site3480]”: 9.51; “TTAGTATATACATTTGCACACATTATTTTTTAACAT [CACACA_site2618]”: 10.5.

For the sequence “GTTGAAAAAAAAAATGCACACGCATACATATAATAT [CACACA_site8117]”, the “gcPBM binding intensity (ln)” value was found to be 9.09.

Take “TTGTATTGTATATGCACACATAGAACACTTTTTTTT [CACACA_site4133]”: the “gcPBM binding intensity (ln)” value was determined as 8.44. For “TTTATTTATTATTAAAGTACTAAATTATATTATTAT [XGTACX_site2565]”, the “gcPBM binding intensity (ln)” value stood at 5.95.

Consider “ATATGTATGTATTTATTATTGTGCATTGTATTTATA [CACACA_negctrl_site664]”, for which the “gcPBM binding intensity (ln)” value was 10.3. Under “AAATCAAACTTTGGTGTGCACAAATATATACATATA [GTGCAC_site9986]” stands 11; under “TGAATATTTATACATGCACACTAAAATAAAGAATCT [CACACA_site5351]”, 8.07. Under “AATTAATAAAAAAGGTGTACAGTAAATGCAATAATC [XGTACX_site7956]” stands 8.08. Under “ATAATAATAATAAAAAGTACATTTAATTATATAGAA [XGTACX_site7742]” stands 6.51; under “TTATGATAACTTTGCACACACTTAGGAAAAGTTATG [CACACA_site6836]”, 10.6; under “AAACGAGAACATAATAAATACATAAATAAATAAATA [GTGCAC_negctrl_site433]”, 6.43.

Regarding “ATGATAATTATTAAGGGTACATAAAAATATATCTAT [XGTACX_site8969]”, the “gcPBM binding intensity (ln)” value is 6.36. Under “TGTGTCAAATAATTAATGTCATATATATTTTGTATA [CACACA_negctrl_site1479]” stands 6.11; under “TTTATATATATTTATACACACAAACATAATACTACT [CACACA_site5161]”, 6.86; under “TATCCTTATATTTGCACACACACACTAGAAAATGAA [CACACA_site4714]”, 10.7. In the case of “TTCATATAAATACATGCACACAAAAATATCAATACA [CACACA_site8753]”, the “gcPBM binding intensity (ln)” value was determined as 8.91. Turning to “AATTTAATTTTTTCGTGTACTTATATAGGAGGTTTT [XGTACX_site8310]”, the “gcPBM binding intensity (ln)” value came to 6.76. As to “TTTTAAATAATACATACATGCATATATACACATATA [TGCATGCA_site8]”, the “gcPBM binding intensity (ln)” value is 6.58. Next, “TATATATATATATATACACACATATACATATTGTTT [CACACA_site3499]”: 9.37. Next, “TAATGTAAAATTTAGAGTACATAAAAAATTGGATGA [XGTACX_site7225]”: 6.68; “GTGGACGAAATAGTTGTAAATTTATGTGCAAACCTC [XGTACX_negctrl_site564]”: 11.2. Next, “TCTTTTCTTTTGTGTGTGCACATATAAGCATGAAAC [GTGCAC_site9910]”: 10.4. As to “AGCTAAAATATTTTTGCACACGATTTTTTTTTTTTT [CACACA_site1140]”, the “gcPBM binding intensity (ln)” value worked out at 9.82. Take TTTTTTTGTTAAAAGGTGCTAATATATATAAGTGCT: the “gcPBM binding intensity (ln)” value amounted to 6.62. Take “GTACATAATTATTATGCACACATATTTTTATGTATT [CACACA_site8132]”: the “gcPBM binding intensity (ln)” value worked out at 10.5. On to ATGATATACTTGAGTGTGCACAAACTATTACTTACA, for which the “gcPBM binding intensity (ln)” value was found to be 11. Under ATATTTTATATAATAGTGCAAATAATATTAAATAAT stands 9.78. Next, “ATTTGTATTGTATATGCACACATAGAACACTTTTTT [CACACA_site9373]”: 9.69; “ATAAACATGGAAATGTATTAAAAGCAAGTATATAAA [XGTACX_negctrl_site516]”: 6.66; “TTATTTACTTATTGCACACATATAAAATATATTTAT [CACACA_site3101]”: 10.7. Take “ATCCTTAATATGAACACACAAATATATTGCACATAT [CACACA_site6230]”: the “gcPBM binding intensity (ln)” value was found to be 10.9. Next, “GTTAGGATAGATTAGACATGCACATAAATGCACTTC [TGCATGCA_site561]”: 10.6; “TATATATATATAACAACACACACAGATCATAAAACT [CACACA_site8670]”: 8.9.
